{"source": "PubChem BioAssay AID1985", "about": "(Southern Research Specialized Biocontainment Screening …, 2009)", "note": "About 1,000 (43%) of roughly 2,300 compounds were called active. The rule behind the calls is not given here. So high a share suggests a set chosen from earlier hits. The list shows a part of the results. Results with a measured potency or affinity are listed apart."}
{"experiment": "modified counter assay using GFP fluorescence, PhoP regulon inhibitor project, dose response (AID 1985)", "settings": "S. Typhi, 4 h; series mostly up to 150 µM; inhibition: at the top concentration"}
{"compound": "Cc1cc(C(=O)Cn2cncn2)c(C)n1CCc1ccc(F)cc1", "inhibition": "-9.81% (inactive)"}
{"compound": "COc1ccc(Cl)cc1NC(=O)CCN1CCOCC1", "inhibition": "-23.1% (inactive)"}
{"compound": "O=C(CCN1CCOCC1)Nc1ccccc1", "inhibition": "7.63% (inactive)"}
{"compound": "CCCNC(=O)COc1ncnc2sc(C)c(C)c12", "inhibition": "2.57% (inactive)"}
{"compound": "Cc1cc(C)cc(N(C(=O)CNC(=O)c2cccs2)C(C(=O)NC2CCCC2)c2cccnc2)c1", "note": "(stereo not given)", "inhibition": "-9.22% (inactive)"}
{"compound": "Cc1c(C2(O)C(=O)Nc3ccc(F)cc32)c(=O)n(-c2ccccc2)n1C", "note": "(stereo not given)", "inhibition": "0.39% (inactive)"}
{"compound": "C=CCOC(=O)C1=C(C)NC2(O)c3ccccc3C(=O)C12O", "note": "(stereo not given)", "inhibition": "0.1% (inactive)"}
{"compound": "N#C/C(=C\\c1ccc(O)c(O)c1)C(=O)NCc1ccccc1", "inhibition": "38.4% (inactive)"}
{"compound": "CCc1nn(CCCN2CCN(c3cccc(Cl)c3)CC2)c(=O)n1CCOc1ccccc1", "inhibition": "9.36% (inactive)"}
{"compound": "Cc1c(C)n(C)c2ccc(C(=O)NCCCN3CCCC3)cc12", "inhibition": "28.8% (inactive)"}
{"compound": "CC1CCN(CCCCOc2ccc(Cl)cc2)CC1", "inhibition": "20.8% (inactive)"}
{"compound": "Cn1c(CN2CCCC2)nc2cc(NC(=O)COc3ccc(Cl)cc3)ccc21", "inhibition": "24.1% (inactive)"}
{"compound": "Cc1ccc(-c2nnc3sc(-c4ccncc4)nn23)cc1", "inhibition": "25.5% (inactive)"}
{"compound": "COc1ccc(C2C(C(=O)N3CCC4(CC3)OCCO4)CC(=O)N2c2ccc(OC)cc2)cc1", "note": "(stereo not given)", "inhibition": "12.2% (inactive)"}
{"compound": "O=C(c1ccc2c(c1)[nH]c(=S)n1c3ccccc3nc21)N1CCN(c2cccc(Cl)c2)CC1", "inhibition": "14.9% (inactive)"}
{"compound": "CCNC(=S)Nc1cccc(S(=O)(=O)Nc2ccccc2OC)c1", "inhibition": "18.7% (inactive)"}
{"compound": "COc1cc(NS(=O)(=O)c2ccc(NC(=S)Nc3ccccc3)cc2)nc(OC)n1", "inhibition": "36.1% (inactive)"}
{"compound": "Cc1ccc(C)c(SCC(=O)Nc2ccc(S(=O)(=O)Nc3ncccn3)cc2)c1", "inhibition": "34.1% (inactive)"}
{"compound": "COC(=O)Cc1ccc(NC(=S)NCc2ccc(Cl)cc2)cc1", "inhibition": "-22.3% (inactive)"}
{"compound": "O=S(=O)(Nc1ncccn1)c1ccc(NC(=S)Nc2ccccc2Cl)cc1", "inhibition": "36.4% (inactive)"}
{"compound": "NC(N)=NC(N)=Nc1cccc2ccccc12", "inhibition": "18% (inactive)"}
{"compound": "CCNC(=O)c1ccc(C2SCC(=O)N2CCc2ccccc2)cc1", "note": "(stereo not given)", "inhibition": "16.7% (inactive)"}
{"compound": "COc1ccc(NC(=O)CN(C)S(=O)(=O)c2ccc(Cl)cc2)cc1Cl", "inhibition": "21.3% (inactive)"}
{"compound": "COc1cccc(NC(=O)COC(=O)Cc2ccccc2[N+](=O)[O-])c1", "inhibition": "-2.16% (inactive)"}
{"compound": "Oc1ccccc1N=Cc1c(O)ccc2oc3c(c12)CCCC3", "inhibition": "-7.38% (inactive)"}
{"compound": "CC(=O)NCc1ccc(C(=O)CSc2nnc(-c3ccncc3)n2Cc2ccccc2)o1", "inhibition": "-20.9% (inactive)"}
{"compound": "Cc1[nH]c2ccccc2c1/C=N/Nc1nc2ccccc2[nH]1", "inhibition": "7.61% (inactive)"}
{"compound": "O=C(CN(CCc1ccccc1)C(=O)CNS(=O)(=O)c1ccc(F)cc1)NCC1CCCO1", "note": "(stereo not given)", "inhibition": "13.2% (inactive)"}
{"compound": "COc1ccc(/C=N/NC(=O)c2ccc3c(c2)OCO3)cc1", "inhibition": "28.6% (inactive)"}
{"compound": "OCn1ncn(-c2ccccc2)c1=S", "inhibition": "-2.16% (inactive)"}
{"compound": "CCN(CC)/C(N)=N/c1nc(C)cc(C)n1", "inhibition": "-12.9% (inactive)"}
{"compound": "c1ccc(-c2nnc(-c3c[nH]c4ccccc34)nc2-c2ccccc2)cc1", "inhibition": "13.8% (inactive)"}
{"compound": "COC(=O)c1ccc(S(=O)(=O)N2CCC(c3nc4ccccc4o3)CC2)cc1", "inhibition": "6.39% (inactive)"}
{"compound": "Cc1cc(N2CCN(C3CCCCC3)CC2)nc2cccc(O)c12", "inhibition": "21.3% (inactive)"}
{"compound": "O=C(CN1C2=NCCCN2c2ccccc21)c1ccc2c(c1)OCO2", "inhibition": "28% (inactive)"}
{"compound": "O=C(CN1C2=NCCCN2c2ccccc21)c1ccc([N+](=O)[O-])cc1", "inhibition": "24.9% (inactive)"}
{"compound": "CC(C)N=C1NN=C(c2ccc(F)cc2)CS1", "inhibition": "-1.37% (inactive)"}
{"compound": "COc1ccc(Nc2nc(NCC3CCCO3)c3ccccc3n2)c(OC)c1", "note": "(stereo not given)", "inhibition": "22.7% (inactive)"}
{"compound": "COc1ccc(CCn2c(=N)c(C(=O)NCC3CCCO3)cc3c(=O)n4ccccc4nc32)cc1", "note": "(stereo not given)", "inhibition": "0.56% (inactive)"}
{"compound": "Cn1cc(S(=O)(=O)NCC2CCCO2)c(=O)n(C)c1=O", "note": "(stereo not given)", "inhibition": "7.24% (inactive)"}
{"compound": "Cc1cccn2c(=O)c3cc(C(=O)NCC4CCCO4)c(=N)n(C4CCCC4)c3nc12", "note": "(stereo not given)", "inhibition": "-27.2% (inactive)"}
{"compound": "COc1ccccc1Nc1nc(NCC2CCCO2)c2ccccc2n1", "note": "(stereo not given)", "inhibition": "33.1% (inactive)"}
{"compound": "COc1ccc(Cn2c(=N)c(C(=O)NCC3CCCO3)cc3c(=O)n4ccccc4nc32)cc1", "note": "(stereo not given)", "inhibition": "28.2% (inactive)"}
{"compound": "COc1ccc(Nc2nnc(SCC3CCCO3)s2)cc1", "note": "(stereo not given)", "inhibition": "-4% (inactive)"}
{"compound": "CCN(CC)S(=O)(=O)c1cc(NC(=O)C2Cc3ccccc3C(=O)O2)ccc1C", "note": "(stereo not given)", "inhibition": "-9.8% (inactive)"}
{"compound": "Cc1c(C(=O)O)sc(=S)n1-c1ccc(Cl)cc1", "inhibition": "-13.2% (inactive)"}
{"compound": "O=C1c2ccc3c4c(ccc(c24)C(=O)N1c1cccc(O)c1)C(=O)N(c1cccc(O)c1)C3=O", "inhibition": "-6.67% (inactive)"}
{"compound": "O=C1CSC(=S)N1c1cccnc1", "inhibition": "28.8% (inactive)"}
{"compound": "Cc1cccc(N2C(=O)CS/C2=N\\NC(=O)c2ccc(Br)cc2)c1C", "inhibition": "31.3% (inactive)"}
{"compound": "Cc1nn(C)c(C)c1NC(=O)c1ccc(S(=O)(=O)N(C)C)cc1", "inhibition": "19.6% (inactive)"}
{"compound": "COc1ccc(CCNC(=O)Cn2c(=O)n(CC3CCCO3)c(=O)c3ccccc32)cc1OC", "note": "(stereo not given)", "inhibition": "-10.2% (inactive)"}
{"compound": "O=C(Nc1ccc(F)cc1)c1ccc2snnc2c1", "inhibition": "-4.49% (inactive)"}
{"compound": "O=C(CSCc1ccccc1)Nc1cccc(C(=O)Nc2ccc(C(=O)O)cc2)c1", "inhibition": "6.57% (inactive)"}
{"compound": "CC(C)[C@@H](C(=O)NC1CCCC1)N1C(=O)N2CCc3c([nH]c4ccccc34)[C@@]2(C)C1=O", "inhibition": "2.6% (inactive)"}
{"compound": "[O-][n+]1onc2c1CCc1[nH]c(-c3ccccc3)nc1-2", "inhibition": "-1.13% (inactive)"}
